According to PubChem BioAssay (Tox21):
Records with an inconclusive call do not appear. Values without a mark were called inactive. Active and inactive are the calls of the source. Calls come from the whole dose curve; as a rule, active = well fitted cell-killing curve with a large enough effect in the repeat runs; inconclusive = weak or mixed curves, or effect the other way; inactive = flat fitted curve, though single readings scatter.

Assay: qHTS assay to identify small molecule agonists of the androgen receptor (AR) signaling pathway in the presence of an antagonist - cell viability counter screen (AID 1259379); note: nearly all actives have a fitted effect of over 25% in size
Settings: MDA-kb2 viability, CellTiter-Fluor, 16 h; series mostly up to 92.4 µM; activity change, negative = cytotoxicity: at the top concentration
From the text: National Center for Advancing Translational Sciences [NCATS]
NIH Chemical Genomics Center [NCGC]
U.S. Environmental Protection Agency [EPA]
National Institutes of Environmental Health Sciences [NIEHS]
National Toxicology Program [NTP]
U.S. Food and Drug Administration [FDA]
Androgen receptor (AR) is an important member of nuclear receptor family. Its signaling plays a critical role in AR-dependent prostate cancer and other androgen related diseases. Considerable attention has been given in the past decades to develop methods to study and screen for the environmental chemicals that have the potential to interfere with metabolic homeostasis, reproduction, developmental and behavioral functions. Therefore AR binding assay for screening against androgen agonists and antagonists can be used to identify potential endocrine disruptors.
MDA-kb2 cells (from ATCC, deposited by Wilson et al.) are human breast carcinoma cells that were stably transfected with a luciferase reporter gene under control of the MMTV promoter that contains response elements for both androgen receptor (AR) and glucocorticoid receptor (GR). This particular screening for measuring luciferase reporter gene activity using MDA-kb2 cells against Tox21 10K library compounds is a confirmation study on agonist mode screening in the presence of AR-antagonist compound (Nilutamide) at 3.0uM final concentration. The cytotoxicity of the compounds was tested in parallel by measuring the cell viability using CellTiter-Fluor assay system (Promega, Madison, WI) in the same wells.
Tox21 Assay Protocol Summary:
MDA-kb2 cells (cells cultured without CO2) were dispensed at 3,000 cells/well in 4uL of culture medium into white wall/solid-bottom 1536-well plates (Corning Life Sciences, Corning, NY) using a Multidrop Combi (Thermo Fisher Scientific Inc., Waltham, MA) dispenser. The assay plates were incubated at 37C and 0% CO2 for 5hr. One uL of 3.0uM (final concentration) Nilutamide or assay buffer was added using two separate tips of Flying Reagent Dispenser (FRD, Aurora Discovery, San Diego, CA). Then 23nL of compounds dissolved in DMSO at 15 concentrations and positive controls were transferred to the assay plates using a Pintool station (Wako, San Diego, CA). The assay plates were incubated at 37C and 0% CO2 for 16 hr. After 15hr incubation at 37C, 1uL/well CellTiter-Fluor reagent (Promega Corporation) was added to each well of the assay plates using FRD. After 1hr incubation at 37C and 0% CO2, the fluorescence signal was measured using a ViewLux plate reader (PerkinElmer, Shelton, CT).
% is set by controls: 0 for no effect and ±100 for the full control effect; potency is the fitted concentration of half-maximal effect.

SMILES | activity change, negative = cytotoxicity | Potency
CC(C)CC(O)CC(C)C | -1.23% | 
CCCCCCCCCCCCCC(=O)OCC(O)CO (stereo not given) | -3.16% | 
Cc1oc(=O)oc1COC(=O)[C@@H]1N2C(=O)[C@@H](NC(=O)[C@H](N)c3ccccc3)[C@H]2SC1(C)C | 2.12% [at 42.5 µM] | 
O=S(=O)(Cl)c1c(Cl)cccc1Cl | -1.47% | 
COc1ccc(-n2nc(C(F)F)cc2-c2ccc(S(C)=O)cc2)cc1 (stereo not given) | -2.08% | 
CCN(CC)c1cccc(O)c1 | 1.47% | 
CC(=O)c1ccc[nH]1 | 0.408% | 
CC(=O)C(C)=O | 0.388% | 
CC(C)(O)CCc1ccccc1 | 0.862% | 
CC(=O)OCC(=O)[C@@]1(OC(C)=O)[C@@H](C)C[C@H]2[C@@H]3C[C@H](F)C4=CC(=O)C=C[C@]4(C)[C@@]3(F)[C@@H](O)C[C@@]21C | 1.33% [at 42.5 µM] | 
CC(C)(C(=O)c1cccnc1)c1cccnc1 | 3.35% [at 42.5 µM] | 
CSCC[C@H](NC(=O)[C@H](Cc1c[nH]c2ccccc12)NC(=O)CCNC(=O)OC(C)(C)C)C(=O)N[C@@H](CC(=O)O)C(=O)N[C@@H](Cc1ccccc1)C(N)=O | -1.36% [at 42.5 µM] | 
CC[C@H]1OC(=O)[C@H](C)[C@@H](O[C@H]2C[C@@](C)(OC)[C@@H](O)[C@H](C)O2)[C@H](C)[C@@H](O[C@@H]2O[C@H](C)C[C@H](N(C)C)[C@H]2O)[C@](C)(O)C[C@@H](C)CN(C)[C@H](C)[C@@H](O)[C@]1(C)O | -5.94% [at 42.5 µM] | 
O=C(O)/C=C/c1ccc(O)c(O)c1 | 1.73% | 
COc1cc(S(=O)(=O)Nc2ccccc2)c(OC)cc1N | -4.31% | 
CCCCCCCCCCCCCCCCCC(=O)OCC(CC)CCCC (stereo not given) | 1.61% | 
CC1=CC[C@@]23C[C@@H]1C(C)(C)[C@@H]2CC[C@H]3C | 3.67% | 
CCO[Si](C)(CCCOCC1CO1)OCC (stereo not given) | 0.0635% | 
N[C@@H](Cc1cc(I)c(O)c(I)c1)C(=O)O | -2.59% [at 42.5 µM] | 
CCCCCCCC/C=C\CCCCCCCC(=O)OCCO | -13.4% | 

SMILES | activity change, negative = cytotoxicity | Potency
C=C(C)c1ccccc1 | -0.212% | 
Nc1ccc(NC(=O)c2ccc(N)cc2)cc1 | -4.02% | 
C[C@@H]1[C@H](O)[C@@H](C)/C=C/C=C\C=C\C=C\C=C\C=C\C=C\[C@H](O[C@@H]2O[C@H](C)[C@@H](O)[C@H](N)[C@@H]2O)C[C@@H]2O[C@](O)(C[C@@H](O)C[C@@H](O)[C@H](O)CC[C@@H](O)C[C@@H](O)CC(=O)O[C@H]1C)C[C@H](O)[C@H]2C(=O)O (stereo in doubt) |  | 61.1 µM (active)
c1ccc(CNc2ncnc3c2ncn3C2CCCCO2)cc1 (stereo not given) | 0.366% | 
O=C1CC[C@@H](C(=O)O)N1 | 4.65% [at 42.5 µM] | 
O=C(O)c1cccc(C[C@@H]2COc3ccc(OCc4nc5cc(F)ccc5s4)cc3[C@@H]2O)c1 | -0.0616% | 
CC(C)N=C=NC(C)C | -0.886% | 
Cc1ccc(S(=O)(=O)NC(=O)NC2CCCCC2)cc1 | 6.93% [at 42.5 µM] | 
CCCCCCCC/C=C/C(=O)O | 0.1% [at 42.5 µM] | 
O=C1NC(=O)c2cccc3cccc1c23 | -1.99% | 
Oc1cccc2[nH]ccc12 | 0.58% [at 42.5 µM] | 
O=C1OC[C@H](Cc2cccc(O)c2)[C@H]1Cc1cccc(O)c1 | -1.97% [at 42.5 µM] | 
COc1cc(NS(=O)(=O)c2ccc(N)cc2)nc(C)n1 | -0.126% [at 42.5 µM] | 
CNC1CCCN(c2c(F)cc3c(=O)c(C(=O)O)cn(C4CC4)c3c2OC)C1 (stereo not given) | 0.861% [at 42.5 µM] | 
O=C(O)c1cccc(Oc2ccccc2)c1 | -0.899% | 
O=C1OC(=O)c2c(Br)c(Br)c(Br)c(Br)c21 | 1.26% | 
c1ccc(CCCc2ccncc2)cc1 | -11.8% | 
CCN(CC)CC(=O)Nc1c(C)cccc1C(=O)OC | 1.75% [at 42.5 µM] | 
CN1C(CSCC(F)(F)F)Nc2cc(Cl)c(S(N)(=O)=O)cc2S1(=O)=O (stereo not given) | -1.68% [at 42.5 µM] | 
COC1CCC=CO1 (stereo not given) | 1.61% | 
